# Inconclusive results are not listed. Active and inactive are the calls of the source. How the source made its calls, unless noted: active means hit-call score of the fitted dose curve at least 0.9, where 1 is the maximum; inconclusive means response in the unintended direction; inactive means score below 0.9.
# Experiments:
# [1] = target: Agonist Androgen Response Element (ARE), AR (gene 367) (UniProt P10275); test: OT_AR_ARELUC_AG_1440: Odyssey Thera (OT) 24-hour CHO-K1 Luciferase Assay for Agonist Androgen Response Element (ARE) (AID 2283379)
# In short: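 Agonist mode, 24 h exposure in CHO-K1 ARE-luciferase cells; values reflect luminescence induction over vehicle.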
# [2] = target: Estrogen receptor beta (Homo sapiens) (UniProt Q92731); test: OT_ER_ERbERb_1440: Odyssey Thera (OT) 24-hour HEK293T Protein-Complementation Assay for Estrogen Receptor-beta/-beta Homodimer (AID 2283380);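 further: fluorescence gain from ER beta LBD homodimer complementation read by laser scanning cytometry; scored as signal increase over DMSO baseline for both agonists and antagonists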
# In short: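 Fluorescence increase, nuclear for agonists or whole-cell for antagonists, relative to DMSO vehicle, quantified by laser scanning cytometer after fixation and Draq5 staining. Readout from 24 h treatment of HEK293T cells carrying complementation-paired ER beta LBD (aa 310-547).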
# [3] = target: Retinoic acid receptor RXR-alpha (Homo sapiens) (UniProt P19793); test: OT_NURR1_NURR1RXRa_0480: Odyssey Thera (OT) 8-hour HEK293T Protein Complementation Assay for Nurr1/retinoid X receptor (RXR) (AID 2283385)
# In short: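 8 h compound exposure, HEK293T; Nurr1/RXRα fragment complementation; fluorescence intensity; positive fitting direction vs DMSO baseline.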
# [4] = target: Retinoic acid receptor RXR-alpha (Homo sapiens) (UniProt P19793); test: OT_NURR1_NURR1RXRa_1440: Odyssey Thera (OT) 24-hour HEK293T Protein Complementation Assay for Nurr1/retinoid X receptor (RXR) (AID 2283386)
# In short: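 Interaction of Nurr1 with RXRα brings fused reporter fragments together in human HEK293T cells, restoring a functional reporter. Fluorescence intensity is measured 24 h after chemical treatment, and values are analysed in the positive direction against DMSO.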
# [5] = target: Peroxisome proliferator-activated receptor gamma (Homo sapiens) (UniProt P37231); test: OT_PPARg_PPARgSRC1_1440: Odyssey Thera (OT) 24-hour Protein-Complementation Assay for Peroxisome Proliferator-activated Receptor Gamma/ SRC-1 Co-activator (AID 2283388)
# In short: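 Readout: nuclear-to-cytoplasmic 488 nm fluorescence ratio, ≥350 cells per image, 8 images per well, after 24 h compound exposure of HEK293T expressing PPARg/SRC-1 split-YFP fusions. Activity fitted in positive direction against DMSO.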
# [6] = target: Peroxisome proliferator-activated receptor gamma (Homo sapiens) (UniProt P37231); test: OT_PPARg_PPARgSRC1_0480: Odyssey Thera (OT) 8-hour Protein-Complementation Assay for Peroxisome Proliferator-activated Receptor Gamma / SRC-1 Co-activator (AID 2283387);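 further: nuclear to cytoplasmic split Venus YFP fluorescence ratio reporting PPARg SRC-1 interaction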
# In short: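 HEK293T transiently transfected with PPARg and SRC-1 fused to Venus YFP fragments, compounds 8 h at 37C. Fixed, Draq5-stained cells imaged; nuclear/cytoplasmic 488 nm fluorescence ratio over at least 350 cells per image; gain fitted versus DMSO.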
# [7] = target: human Norepinephrine Transporter (NET), SLC6A2 (gene 6530) (UniProt P23975); test: NVS_TR_hNET: NovaScreen (NVS) Transporter Assay for human Norepinephrine Transporter (NET) (AID 2283377);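 further: cell-free membrane protein extracted from CHO cells expressing human NET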;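 on AC50: displacement of radioligand from human NET seen as loss of scintillation signal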
# In short: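 Scintillation counts of filter-retained radioligand served as the readout, taken 1 h post-dosing in a cell-free CHO-derived system. Test chemicals ran first at 25 uM in duplicate; confirmed hits were retested across concentrations.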
# [8] = CEETOX_H295R_11DCORT: CeeTox H295R High-throughput Steroidogenesis Assay for 11-Deoxycortisol (11DCORT) (AID 2283432; active means hit-call score of the fitted dose curve at least 0.9, where 1 is the maximum; inactive means score below 0.9); settings: actives raise or lower the signal
# In short: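 H295R cells prestimulated 48 h with 10 uM forskolin, then exposed 48 h to chemical in 0.1% DMSO. 11-Deoxycortisol in medium quantified by HPLC-MS/MS after MTBE extraction; bidirectional fit versus DMSO. MTT viability read in same wells.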
# [9] = CEETOX_H295R_OHPREG: CeeTox H295R High-throughput Steroidogenesis Assay for OH-Pregnenolone (OHPREG) (AID 2283434; active means hit-call score of the fitted dose curve at least 0.9, where 1 is the maximum; inactive means score below 0.9); settings: actives raise or lower the signal
# In short: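 Hormone levels in spent medium were measured by tandem mass spectrometry following liquid-liquid extraction. Cells (H295R) had been forskolin-stimulated (10 uM, 48 h) before a 48 h chemical exposure at 0.1% DMSO, with activity fitted in both directions against DMSO.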
# [10] = CEETOX_H295R_CORTIC: CeeTox H295R High-throughput Steroidogenesis Assay for Corticosterone (CORTIC) (AID 2283437; active means hit-call score of the fitted dose curve at least 0.9, where 1 is the maximum; inactive means score below 0.9;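 further: corticosterone secreted into medium quantified by mass spectrometry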); settings: actives raise or lower the signal
# In short: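 Corticosterone secreted into medium is measured by reverse-phase HPLC with tandem MS following liquid-liquid extraction. Cells are forskolin-stimulated (10 uM, 48 h) before 48 h test exposure; activity fitted in both directions against DMSO.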
# [11] = CEETOX_H295R_CORTISOL: CeeTox H295R High-throughput Steroidogenesis Assay for Cortisol (AID 2283438; active means hit-call score of the fitted dose curve at least 0.9, where 1 is the maximum; inactive means score below 0.9;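 further: cortisol secreted into medium quantified by LC-MS/MS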); settings: actives raise or lower the signal
# In short: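 Forskolin 10 uM 48 h prestim → test cmpd in DMSO (0.1% final) 48 h → medium MTBE-extracted → LC-MS/MS cortisol vs 7-pt std curve. Gain/loss of signal fitted vs DMSO. MTT viability in same wells.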
# [12] = system: guinea pig Dopamine Transporter (DAT), gene 100714898; test: NVS_TR_gDAT: NovaScreen (NVS) Transporter Assay for guinea pig Dopamine Transporter (DAT) (AID 2283369);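 further: active compounds lower bound radioligand signal relative to DMSO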
# In short: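 Cell-free striatal membrane prep (guinea pig), 2 h exposure, filtration + scintillation readout of radioligand binding. Single-point 25 uM duplicate; actives rerun singleton, top conc 50 uM.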
# [13] = target: human Dopamine Transporter (DAT), SLC6A3 (gene 6531) (UniProt Q01959); test: NVS_TR_hDAT: NovaScreen (NVS) Transporter Assay for human Dopamine Transporter (DAT) (AID 2283374);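 further: activity means loss of bound radioligand signal relative to DMSO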
# In short: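 Test chemicals were first screened in duplicate at 25 uM, with actives retested as concentration series. Displacement of a specific radioligand from cell-free human dopamine transporter was measured after 1 h by filtration and scintillation counting.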
# [14] = target: Bile acid receptor (Homo sapiens) (UniProt Q96RI1); test: OT_FXR_FXRSRC1_0480: Odyssey Thera (OT) 8-hour HEK293T Protein-Complementation Assay for Farnesoid X receptor/SRC-1 Co-activator (AID 2283383)
# In short: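 Human kidney HEK293T cells carried FXR/SRC-1 fragment-complementation constructs. Compounds were added and incubated 8 h. Reporter reassembly upon receptor–co-activator interaction was then quantified by fluorescence, with curves fitted in the positive direction relative to DMSO.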
# [15] = target: Bile acid receptor (Homo sapiens) (UniProt Q96RI1); test: OT_FXR_FXRSRC1_1440: Odyssey Thera (OT) 24-hour HEK293T Protein-Complementation Assay for Farnesoid X receptor/SRC-1 Co-activator (AID 2283384)
# In short: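 Compounds are applied to human kidney HEK293T cells expressing bait and prey fused to reporter protein fragments; after 24 h, reconstituted reporter fluorescence is measured. Activity is fitted as signal gain over DMSO.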
# [16] = target: Estrogen receptor (Homo sapiens) (UniProt P03372); test: OT_ERa_GFPERaERE_0480: Odyssey Thera (OT) 8-hour HeLa Transcription Induction Assay for Estrogen Receptor (AID 2283381; active means hit-call score of the fitted dose curve at least 0.9, where 1 is the maximum; inactive means score below 0.9)
# In short: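 Fluorescent reporter signal, imaged by microscopy and scored with image-analysis algorithms, was taken 8 h after chemical dosing of HeLa cells; activity was fitted upward relative to DMSO.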
# [17] = target: Estrogen receptor (Homo sapiens) (UniProt P03372); test: OT_ERa_GFPERaERE_0120: Odyssey Thera (OT) 2-hour HeLa Transcription Induction Assay for Estrogen Receptor (AID 2283382)
# In short: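 HeLa, 384-well, 2 h chemical exposure; GFP reporter induction (ERE), fluorescence microscopy; high content image analysis; positive fitting direction vs DMSO.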
# [18] = CEETOX_H295R_ANDR: CeeTox H295R High-throughput Steroidogenesis Assay for Androstenedione (ANDR) (AID 2283436; active means hit-call score of the fitted dose curve at least 0.9, where 1 is the maximum; inactive means score below 0.9;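 further: human H295R adrenal cells exposed for 48 h with androstenedione measured in medium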); settings: actives raise or lower the signal
# In short: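 Read-out is androstenedione secreted into medium, measured by tandem mass spectrometry after liquid-liquid extraction. Cells were H295R, dosed for 48 h per modified OECD 456; activity fitted in both directions relative to DMSO.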
# Sequence of Estrogen receptor beta (Homo sapiens) (Q92731 whole entry, looked up, the tested form may be a part): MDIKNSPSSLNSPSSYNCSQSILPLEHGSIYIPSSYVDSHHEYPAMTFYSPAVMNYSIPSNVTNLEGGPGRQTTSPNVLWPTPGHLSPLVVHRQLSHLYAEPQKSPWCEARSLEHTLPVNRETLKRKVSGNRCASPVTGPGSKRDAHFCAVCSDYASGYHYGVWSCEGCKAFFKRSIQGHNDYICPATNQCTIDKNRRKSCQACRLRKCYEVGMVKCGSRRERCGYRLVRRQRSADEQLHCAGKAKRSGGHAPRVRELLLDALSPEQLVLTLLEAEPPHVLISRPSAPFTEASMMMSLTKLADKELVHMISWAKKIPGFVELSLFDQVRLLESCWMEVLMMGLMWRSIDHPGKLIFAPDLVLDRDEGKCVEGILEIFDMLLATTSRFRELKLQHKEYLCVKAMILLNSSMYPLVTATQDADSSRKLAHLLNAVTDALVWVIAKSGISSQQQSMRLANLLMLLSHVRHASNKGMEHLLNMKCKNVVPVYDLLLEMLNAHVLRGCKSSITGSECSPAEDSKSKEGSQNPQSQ
# Sequence of Agonist Androgen Response Element (ARE), AR (gene 367) (P10275 whole entry, looked up): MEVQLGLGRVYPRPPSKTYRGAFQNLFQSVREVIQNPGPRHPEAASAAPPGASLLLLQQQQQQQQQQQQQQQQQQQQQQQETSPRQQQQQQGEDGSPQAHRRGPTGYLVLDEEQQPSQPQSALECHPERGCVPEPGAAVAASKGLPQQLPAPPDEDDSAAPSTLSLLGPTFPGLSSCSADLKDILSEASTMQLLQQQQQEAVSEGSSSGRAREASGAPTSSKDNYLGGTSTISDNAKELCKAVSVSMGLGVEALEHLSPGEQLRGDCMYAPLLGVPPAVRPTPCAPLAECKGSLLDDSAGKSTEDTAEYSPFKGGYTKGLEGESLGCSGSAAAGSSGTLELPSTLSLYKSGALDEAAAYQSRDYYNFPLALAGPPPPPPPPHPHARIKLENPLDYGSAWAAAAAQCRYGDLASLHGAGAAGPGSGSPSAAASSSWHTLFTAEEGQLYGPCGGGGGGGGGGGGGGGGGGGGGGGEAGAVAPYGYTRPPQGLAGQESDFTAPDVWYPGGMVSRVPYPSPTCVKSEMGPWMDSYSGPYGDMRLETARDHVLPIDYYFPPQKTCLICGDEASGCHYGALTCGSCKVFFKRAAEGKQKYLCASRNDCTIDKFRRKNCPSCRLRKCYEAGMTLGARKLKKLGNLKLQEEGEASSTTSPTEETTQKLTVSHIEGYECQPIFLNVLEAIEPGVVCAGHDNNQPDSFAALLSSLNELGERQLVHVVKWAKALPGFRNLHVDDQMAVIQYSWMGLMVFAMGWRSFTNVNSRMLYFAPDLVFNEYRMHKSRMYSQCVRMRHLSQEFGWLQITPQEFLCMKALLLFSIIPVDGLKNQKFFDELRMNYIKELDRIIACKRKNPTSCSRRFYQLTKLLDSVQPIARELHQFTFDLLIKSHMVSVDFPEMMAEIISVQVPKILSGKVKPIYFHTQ
# Sequence of Retinoic acid receptor RXR-alpha (Homo sapiens) (P19793 whole entry, looked up, the tested form may be a part): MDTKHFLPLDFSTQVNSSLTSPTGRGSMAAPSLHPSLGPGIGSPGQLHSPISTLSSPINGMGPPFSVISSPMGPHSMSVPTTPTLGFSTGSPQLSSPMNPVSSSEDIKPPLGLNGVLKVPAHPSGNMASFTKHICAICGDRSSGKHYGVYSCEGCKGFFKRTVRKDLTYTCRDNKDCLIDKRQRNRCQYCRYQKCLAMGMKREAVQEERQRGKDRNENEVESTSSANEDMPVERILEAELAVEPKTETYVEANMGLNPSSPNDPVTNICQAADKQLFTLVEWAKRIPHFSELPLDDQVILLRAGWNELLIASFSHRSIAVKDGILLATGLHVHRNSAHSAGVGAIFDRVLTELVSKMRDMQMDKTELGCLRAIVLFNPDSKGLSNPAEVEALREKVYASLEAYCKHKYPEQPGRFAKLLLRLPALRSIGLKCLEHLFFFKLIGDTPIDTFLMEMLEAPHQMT
# Sequence of Bile acid receptor (Homo sapiens) (Q96RI1 whole entry, looked up, the tested form may be a part): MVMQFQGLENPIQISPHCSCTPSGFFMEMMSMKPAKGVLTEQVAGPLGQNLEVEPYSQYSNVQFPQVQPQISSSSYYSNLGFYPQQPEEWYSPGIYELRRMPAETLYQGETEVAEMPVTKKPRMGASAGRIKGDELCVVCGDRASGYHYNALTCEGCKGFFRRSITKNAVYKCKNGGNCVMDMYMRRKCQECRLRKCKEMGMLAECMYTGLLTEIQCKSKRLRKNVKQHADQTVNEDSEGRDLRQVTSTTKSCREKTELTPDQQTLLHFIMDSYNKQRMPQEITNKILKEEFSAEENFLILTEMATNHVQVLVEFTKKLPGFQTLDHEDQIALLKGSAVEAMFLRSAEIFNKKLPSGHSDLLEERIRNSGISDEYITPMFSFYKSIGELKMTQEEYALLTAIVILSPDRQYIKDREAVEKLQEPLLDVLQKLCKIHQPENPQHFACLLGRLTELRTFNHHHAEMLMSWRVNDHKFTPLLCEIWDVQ
# Sequence of Peroxisome proliferator-activated receptor gamma (Homo sapiens) (P37231 whole entry, looked up, the tested form may be a part): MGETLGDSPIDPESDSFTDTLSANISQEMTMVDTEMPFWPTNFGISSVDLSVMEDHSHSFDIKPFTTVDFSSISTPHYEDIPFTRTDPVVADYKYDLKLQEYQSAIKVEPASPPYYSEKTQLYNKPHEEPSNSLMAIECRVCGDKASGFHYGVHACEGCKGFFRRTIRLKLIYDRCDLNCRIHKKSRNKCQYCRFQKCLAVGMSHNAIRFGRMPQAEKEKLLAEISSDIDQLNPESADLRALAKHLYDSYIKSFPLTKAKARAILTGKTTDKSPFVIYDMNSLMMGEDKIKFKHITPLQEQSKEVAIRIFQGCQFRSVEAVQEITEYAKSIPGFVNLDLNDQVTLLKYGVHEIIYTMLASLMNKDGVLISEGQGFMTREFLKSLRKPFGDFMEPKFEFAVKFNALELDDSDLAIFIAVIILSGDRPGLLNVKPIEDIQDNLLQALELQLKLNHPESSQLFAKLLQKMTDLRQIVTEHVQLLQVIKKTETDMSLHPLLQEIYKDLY
# Sequence of human Norepinephrine Transporter (NET), SLC6A2 (gene 6530) (P23975 whole entry, looked up): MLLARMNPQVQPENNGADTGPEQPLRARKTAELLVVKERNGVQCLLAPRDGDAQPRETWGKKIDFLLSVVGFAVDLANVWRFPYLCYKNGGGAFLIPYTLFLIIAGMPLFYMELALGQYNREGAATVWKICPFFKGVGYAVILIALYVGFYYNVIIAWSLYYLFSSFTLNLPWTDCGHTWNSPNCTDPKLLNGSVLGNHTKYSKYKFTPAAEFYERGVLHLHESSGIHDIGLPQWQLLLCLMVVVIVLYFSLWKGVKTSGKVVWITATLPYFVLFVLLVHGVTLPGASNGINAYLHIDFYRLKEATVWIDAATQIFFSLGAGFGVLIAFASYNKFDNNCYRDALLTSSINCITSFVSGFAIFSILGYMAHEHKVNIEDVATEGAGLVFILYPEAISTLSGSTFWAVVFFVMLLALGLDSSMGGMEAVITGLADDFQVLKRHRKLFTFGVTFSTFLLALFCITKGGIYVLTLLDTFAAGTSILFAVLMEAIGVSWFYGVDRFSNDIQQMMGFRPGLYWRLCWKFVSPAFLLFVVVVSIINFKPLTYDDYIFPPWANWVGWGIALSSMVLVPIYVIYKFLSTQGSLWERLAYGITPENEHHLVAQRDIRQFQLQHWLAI
# Sequence of Estrogen receptor (Homo sapiens) (P03372 whole entry, looked up): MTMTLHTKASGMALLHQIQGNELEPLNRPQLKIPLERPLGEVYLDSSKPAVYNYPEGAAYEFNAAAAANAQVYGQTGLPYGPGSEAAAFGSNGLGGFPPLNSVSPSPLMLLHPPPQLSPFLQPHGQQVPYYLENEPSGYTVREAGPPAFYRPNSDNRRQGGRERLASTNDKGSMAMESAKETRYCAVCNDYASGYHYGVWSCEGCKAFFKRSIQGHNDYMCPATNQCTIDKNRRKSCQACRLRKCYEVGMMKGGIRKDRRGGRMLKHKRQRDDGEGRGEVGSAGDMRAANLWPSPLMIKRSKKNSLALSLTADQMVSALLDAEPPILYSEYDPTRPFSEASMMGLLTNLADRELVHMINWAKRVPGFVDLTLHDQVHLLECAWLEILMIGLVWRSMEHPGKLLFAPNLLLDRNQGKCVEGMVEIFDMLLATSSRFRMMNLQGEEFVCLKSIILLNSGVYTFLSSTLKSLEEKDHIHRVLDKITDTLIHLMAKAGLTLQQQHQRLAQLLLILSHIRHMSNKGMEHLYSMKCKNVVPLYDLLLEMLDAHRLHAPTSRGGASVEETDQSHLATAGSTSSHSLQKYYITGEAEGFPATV
# Sequence of human Dopamine Transporter (DAT), SLC6A3 (gene 6531) (Q01959 whole entry, looked up): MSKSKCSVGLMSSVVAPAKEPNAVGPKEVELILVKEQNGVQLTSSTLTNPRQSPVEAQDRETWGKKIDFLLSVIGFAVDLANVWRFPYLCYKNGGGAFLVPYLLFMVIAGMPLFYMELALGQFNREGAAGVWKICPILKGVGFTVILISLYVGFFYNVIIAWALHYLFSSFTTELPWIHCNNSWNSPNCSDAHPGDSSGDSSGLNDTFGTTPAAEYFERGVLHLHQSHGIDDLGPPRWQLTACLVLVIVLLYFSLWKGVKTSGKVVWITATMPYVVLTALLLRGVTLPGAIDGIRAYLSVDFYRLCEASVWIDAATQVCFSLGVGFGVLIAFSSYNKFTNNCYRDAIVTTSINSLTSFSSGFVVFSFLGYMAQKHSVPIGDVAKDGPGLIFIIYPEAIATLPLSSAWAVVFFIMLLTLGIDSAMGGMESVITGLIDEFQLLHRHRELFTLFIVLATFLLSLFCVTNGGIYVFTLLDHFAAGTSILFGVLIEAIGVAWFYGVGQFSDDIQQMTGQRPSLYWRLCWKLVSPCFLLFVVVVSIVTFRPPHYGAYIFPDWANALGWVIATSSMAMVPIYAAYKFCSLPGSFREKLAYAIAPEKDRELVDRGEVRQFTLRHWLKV
smiles,measurement,setting,value
CCc1ccc(O)cc1,outcome,[1],inactive
same,outcome,[2],inactive
same,outcome,[3],inactive
same,outcome,[4],inactive
same,outcome,[5],inactive
C[C@H]1O[C@@H](O[C@H]2[C@@H](O)C[C@H](O[C@H]3[C@@H](O)C[C@H](O[C@H]4CC[C@@]5(C)[C@H](CC[C@@H]6[C@@H]5C[C@@H](O)[C@]5(C)[C@@H](C7=CC(=O)OC7)CC[C@]65O)C4)O[C@@H]3C)O[C@@H]2C)C[C@H](O)[C@@H]1O,outcome,[1],inactive
same,outcome,[2],inactive
same,outcome,[6],inactive
same,outcome,[5],inactive
COc1cccc(OC)c1O,outcome,[7],inactive
CC=Cc1ccc(OCC)c(O)c1,AC50,[7],5.31 µM (active)
same,outcome,[8],inactive
same,outcome,[9],inactive
same,outcome,[10],inactive
same,outcome,[11],inactive
O=C1OC[C@H](Cc2cccc(O)c2)[C@H]1Cc1cccc(O)c1,AC50,[12],0.771 µM (active)
same,AC50,[13],0.0517 µM (active)
same,outcome,[3],inactive
same,outcome,[6],inactive
same,outcome,[5],inactive
CCCCCCCCCCCCCC(=O)OCC(O)CO (centres undefined),outcome,[1],inactive
same,outcome,[2],inactive
same,AC50,[14],79.8 µM (active)
same,AC50,[15],82.9 µM (active)
same,outcome,[3],inactive
same,outcome,[4],inactive
CC(C)CCCCCCc1ccc(OCCOCCO)cc1,AC50,[1],3.19 µM (active)
same,AC50,[2],25 µM (active)
same,outcome,[16],inactive
same,outcome,[17],inactive
same,outcome,[4],inactive
same,outcome,[6],inactive
same,outcome,[5],inactive
CCOC(=O)[C@@H](C)Oc1ccc(Oc2nc3ccc(Cl)cc3o2)cc1,outcome,[1],inactive
same,outcome,[2],inactive
same,AC50,[14],24 µM (active)
same,AC50,[15],50 µM (active)
same,outcome,[3],inactive
same,outcome,[4],inactive
same,outcome,[6],inactive
same,outcome,[5],inactive
same,outcome,[8],inactive
same,outcome,[9],inactive
same,outcome,[18],inactive
same,outcome,[10],inactive
same,outcome,[11],inactive
CCCC(O)C(O)CO (centres undefined),outcome,[7],inactive
C=CC(=O)OCCCC,outcome,[2],inactive
same,outcome,[14],inactive
same,outcome,[15],inactive
same,outcome,[3],inactive
same,outcome,[4],inactive
COS(=O)(=O)O,outcome,[2],inactive
same,outcome,[14],inactive
same,outcome,[4],inactive
CCCCOC(=O)CCCCCCCC(=O)OCCCC,outcome,[2],inactive
same,outcome,[14],inactive
same,outcome,[3],inactive
same,outcome,[4],inactive
same,outcome,[6],inactive
same,outcome,[5],inactive
O=[N+]([O-])c1ccc(O)cc1C(F)(F)F,AC50,[2],68.4 µM (active)
same,outcome,[14],inactive
same,AC50,[15],77.1 µM (active)
same,AC50,[4],86.8 µM (active)
same,outcome,[6],inactive
same,outcome,[5],inactive
CCCCCCC(=O)c1ccccc1,outcome,[2],inactive
same,outcome,[14],inactive
same,outcome,[15],inactive
same,outcome,[3],inactive
same,outcome,[4],inactive
same,outcome,[6],inactive
same,outcome,[5],inactive
CCCCCCCCSCCO,outcome,[1],inactive
same,AC50,[14],74.1 µM (active)
same,outcome,[15],inactive
same,outcome,[3],inactive
same,outcome,[4],inactive
same,outcome,[6],inactive
same,outcome,[5],inactive
Cc1cc(S(=O)(=O)O)ccc1N=Nc1c(O)ccc2ccccc12,outcome,[2],inactive
same,outcome,[15],inactive
same,outcome,[4],inactive
same,outcome,[5],inactive
CC(C)c1ccccc1O,outcome,[2],inactive
same,outcome,[14],inactive
same,outcome,[3],inactive
same,outcome,[4],inactive
